High-throughput results from PubChem.
PRMT1 inh: PRMT1 (human) inhibition, primary screen; Q99873; recombinant PRMT1, activity-based probe fluorescence polarization; inhibition, % at 2.79 µM; 1.3% of 370,000 active; AID 652257;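 active means inhibition above about 21% made by adding two undisclosed values, limit read from the data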
MBD2 inh: blocks human MBD2 binding to methylated DNA; inhibition, % at 4.4 µM; TR-FRET, MBD2 binding to methylated oligonucleotide; 0.31% of 370,000 active; Q9UBB5; in the data active means inhibition above about 13%
ABHD5 PLIN5 PPI: blocks binding of human ABHD5 to perilipin-5. 0.78% of 360,000 active. inhibition, % at 4 µM. Split G. princeps luciferase complementation, luminescence, 4 h;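 active means inhibition above the mean inhibition across every tested compound plus 3 SD, cut at about 22% in these data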
LEDGF integ inh: blocks HIV-1 LEDGF/p75-dependent DNA integration | TR-FRET IN-LEDGF/p75 DNA integration, Eu/Cy5 | inhibition, % at 3.7 µM | 0.64% of 370,000 active | AID 743269;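 active means inhibition above the screen-wide mean plus 3 SD, cut at about 13% in these data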;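 further: signal is the Cy5 over europium emission ratio at 671 and 618 nm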
rCAG binder: r(CAG) repeat RNA binding. 1.3% of 370,000 active. AID 651821. TO-PRO-1 dye displacement fluorescence. inhibition, % at 3 µM;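 active means inhibition above the plate cutoff, the mean of all test compounds on that plate plus 3 SD, cut at about 35% in these data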;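 further: higher means more dye released from RNA so lower well fluorescence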
UHRF1 binding: human UHRF1 methylated DNA binding inhibitors; UHRF1 binding to methylated oligo, TR-FRET; inhibition, % at 4.4 µM; 0.75% of 370,000 active; in the data active means inhibition above about 21%;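 further: UHRF1 SRA domain binding a hemimethylated CpG hairpin DNA probe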
ABHD5-PLIN5 conf: ABHD5-PLIN5 interaction inhibition, confirmed. shares compounds with ABHD5 PLIN5 PPI. biochemical ABHD5-PLIN5 interaction, luminescence. inhibition, % at 4 µM. 67% of 2,200 active; in the data active means inhibition above about 23%
HNF4 split-luc: HNF4 split-luciferase signal hit, counter-screen; shares compounds with ABHD5 PLIN5 PPI; HNF4 dimerization, luminescence, biochemical; inhibition, % at 4 µM; 77% of 2,200 active; AID 651674;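 active means mean inhibition across replicate wells exceeding the computed hit threshold, cut at about 13% in these data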;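 further: light from luciferase halves that rejoin when HNF4 fusion proteins dimerize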
Numbers stand for hits. Sampled rows, rich in hits. Any-hit rate of the full collection: about 4.1%.

Results for O=C(O)CCl ?
PRMT1 inh: inactive; MBD2 inh: inactive; LEDGF integ inh: inactive; rCAG binder: inactive; UHRF1 binding: inactive

What do the screens show for `COc1ccc(CCNCc2ccccc2)cc1`?
PRMT1 inh: inactive; MBD2 inh: inactive; ABHD5 PLIN5 PPI: inactive; LEDGF integ inh: inactive; rCAG binder: inactive; UHRF1 binding: inactive

How did CN(C)c1ccc(/C=C/C=C2/C(=O)NC(=O)N(c3ccccc3)C2=O)cc1 do in these assays?
PRMT1 inh: inactive; MBD2 inh: inactive; ABHD5 PLIN5 PPI: inactive; LEDGF integ inh: inactive; rCAG binder: inactive; UHRF1 binding: inactive

How did O=C1NC(=O)N(c2cccc(F)c2)C(=O)/C1=C/c1ccc(N2CCOCC2)cc1 do in these assays?
PRMT1 inh: inactive; MBD2 inh: inactive; ABHD5 PLIN5 PPI: inactive; LEDGF integ inh: inactive; rCAG binder: inactive; UHRF1 binding: inactive

Results for COc1ccc(OC)c(-n2c(O)c(/C=C3\C=Nc4ccccc43)c(=O)[nH]c2=O)c1 ?
PRMT1 inh: inactive; MBD2 inh: inactive; ABHD5 PLIN5 PPI: inactive; LEDGF integ inh: inactive; rCAG binder: inactive; UHRF1 binding: inactive

What do the screens show for `COc1cc(/C=C/[N+](=O)[O-])ccc1OC(=O)c1cccnc1`?
PRMT1 inh: inactive; MBD2 inh: inactive; ABHD5 PLIN5 PPI: 27; LEDGF integ inh: inactive; rCAG binder: inactive; UHRF1 binding: inactive; ABHD5-PLIN5 conf: 83; HNF4 split-luc: 101

Results for C=CCn1c(O)c(/C=C2\C=Nc3ccccc32)c(=O)[nH]c1=O ?
PRMT1 inh: inactive; MBD2 inh: inactive; ABHD5 PLIN5 PPI: inactive; LEDGF integ inh: inactive; rCAG binder: inactive; UHRF1 binding: inactive

What do the screens show for `Nc1c(C(=O)NCc2ccco2)c2nc3ccccc3nc2n1CCN1CCCCC1`?
PRMT1 inh: inactive; MBD2 inh: inactive; ABHD5 PLIN5 PPI: 24; LEDGF integ inh: inactive; rCAG binder: inactive; UHRF1 binding: inactive; ABHD5-PLIN5 conf: inactive; HNF4 split-luc: inactive

How did CCn1c(C)cc(/C=C2\C(=O)NC(=O)N(c3ccccc3C)C2=O)c1C do in these assays?
PRMT1 inh: inactive; MBD2 inh: inactive; ABHD5 PLIN5 PPI: inactive; LEDGF integ inh: inactive; rCAG binder: inactive; UHRF1 binding: inactive

What do the screens show for `O=C1NC(=O)N(c2ccc3c(c2)OCO3)C(=O)/C1=C/c1cccs1`?
PRMT1 inh: inactive; MBD2 inh: inactive; ABHD5 PLIN5 PPI: 29; LEDGF integ inh: inactive; rCAG binder: inactive; UHRF1 binding: inactive; ABHD5-PLIN5 conf: 82; HNF4 split-luc: 87

Results for CCOc1cc2c(cc1OCC)-n1cccc1C(c1ccccc1OC)NC2 (stereo not given) ?
PRMT1 inh: inactive; MBD2 inh: inactive; ABHD5 PLIN5 PPI: inactive; LEDGF integ inh: inactive; rCAG binder: inactive; UHRF1 binding: inactive

How did O=C1c2cccc3cccc(c23)C(=O)N1/N=C/c1c(O)n(-c2ccccc2)c(=O)[nH]c1=O do in these assays?
PRMT1 inh: inactive; MBD2 inh: inactive; ABHD5 PLIN5 PPI: 24; LEDGF integ inh: inactive; rCAG binder: inactive; UHRF1 binding: inactive; ABHD5-PLIN5 conf: inactive; HNF4 split-luc: 18

How did COc1cc(/C=N/n2cnnc2)ccc1OC(=O)N(C)C do in these assays?
PRMT1 inh: inactive; MBD2 inh: inactive; ABHD5 PLIN5 PPI: inactive; LEDGF integ inh: inactive; rCAG binder: inactive; UHRF1 binding: inactive

What do the screens show for `COc1ccc(OC)c(N2C(=O)CC(=O)NC2=O)c1`?
PRMT1 inh: inactive; MBD2 inh: inactive; ABHD5 PLIN5 PPI: 30; LEDGF integ inh: inactive; rCAG binder: inactive; UHRF1 binding: inactive; ABHD5-PLIN5 conf: inactive; HNF4 split-luc: 21

How did CCS(=O)(=O)Nc1cccc(C(=C2CCCCC2)c2cnc[nH]2)c1 do in these assays?
PRMT1 inh: inactive; MBD2 inh: inactive; ABHD5 PLIN5 PPI: inactive; LEDGF integ inh: inactive; rCAG binder: inactive; UHRF1 binding: inactive

What do the screens show for `COc1cc2c(cc1/C=C/[N+](=O)[O-])OCO2`?
PRMT1 inh: inactive; MBD2 inh: inactive; ABHD5 PLIN5 PPI: 66; LEDGF integ inh: inactive; rCAG binder: inactive; UHRF1 binding: inactive; ABHD5-PLIN5 conf: 96; HNF4 split-luc: 101
